According to PubChem BioAssay:
Records with an inconclusive call do not appear. Active and inactive are the calls of the source. Unless noted, no stated cut-off is given here; in the data, active means inhibition above about 80%; inactive means the rest.

How the values were obtained:
[1] = viability loss in pontine glioma line – cell-based, SU-DIPG-XXV, MIPE5.0, CellTiter-Glo, qHTS, dose response (AID 1347065; cut-off not given, nearly all actives have AC50 up to about 26 µM;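 further: cells exposed to compound for 48 hours before ATP readout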); conditions: CellTiter-Glo ATP luminescence
[2] = JHH-DIPG-1 glioma cell viability, MIPE5.0 library, CellTiter-Glo luminescence, qHTS (AID 1347067; cut-off not given, nearly all actives have AC50 up to about 26 µM;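 further: cells exposed to compound for 48 hours before readout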); conditions: JHH-DIPG-1 glioma viability, CellTiter-Glo ATP luminescence
[3] = growth inhibition of DIPG cells – cell-based, MIPE5.0 library, qHTS (AID 1347068; cut-off not given, nearly all actives have IC50 up to about 30 µM); conditions: SU-DIPG-XXV viability
[4] = growth inhibition, single agent or in combination, cell-based, chromothripsis tumors, cisplatin or BGB combos (AID 1671449); conditions: LFS_MB_P medulloblastoma cells;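 further: cells exposed for 96 hours; 0% = vehicle DMSO and 100% = killing by high DMSO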
[5] = growth inhibition, single agent and combos, cell-based, chromothripsis tumors, cisplatin or BGB combos (AID 1671450); conditions: HDN33 neuroblastoma cells, stronger effect = higher value;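 further: cells exposed to compound for four days; 0% = vehicle DMSO and 100% = cell killing by high DMSO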
[6] = growth inhibition, single agents and combos, ICB984, cell-based, cisplatin or BGB combos, synergistic combos for chromothripsis tumors (AID 1671451; call rule not given here;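 further: cells exposed for 96 hours before readout; 0% = vehicle DMSO and 100% = killing by high DMSO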); conditions: ICB984 medulloblastoma cells, drug combinations, stronger effect = higher value
[7] = growth inhibition, single agents and combos, LFS_MB_1R, cell-based, cisplatin or BGB combos, synergistic combos for chromothripsis tumors (AID 1671452); conditions: LFS_MB_1R medulloblastoma cells, stronger effect = higher value;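 further: cells exposed for 96 hours before readout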
[8] = growth inhibition, single agents and combos, HTB85, cell-based, BGB or cisplatin IC20 combos, synergistic combos for chromothripsis tumors (AID 1671453); conditions: HTB85 osteosarcoma cells, drug combinations, stronger effect = higher value;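 further: cells exposed for 96 hours before readout; 0% = vehicle DMSO and 100% = high DMSO killing control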
[9] = growth inhibition, single agents and combos, CRL2098, cell-based, BGB or cisplatin IC20 combos, synergistic combos for chromothripsis tumors (AID 1671454); conditions: CRL2098 osteosarcoma cells, drug combinations, stronger effect = higher value;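 further: cells exposed for 96 h before readout; 0% = vehicle DMSO and 100% = killing by high DMSO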
[10] = growth inhibition, single agents and combos, HD-MB03, cell-based, BGB or cisplatin IC20 combos, synergistic combos for chromothripsis tumors (AID 1671455; in the data active means inhibition above about 83%;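 further: 0% = vehicle DMSO and 100% = high DMSO as cytotoxic control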); conditions: HD-MB03 medulloblastoma cells, stronger effect = higher value
[11] = growth inhibition, single agents and combos, UWB1.289, cell-based, BGB or cisplatin combos, synergistic combos for chromothripsis tumors (AID 1671456); conditions: UWB1.289 ovarian carcinoma cells, stronger effect = higher value;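 further: cells exposed to compound for four days; 0% = vehicle DMSO and 100% = killing by high DMSO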
[12] = growth inhibition, single agents and combos, LFS_MB_2R, cell-based, cisplatin combos, synergistic combos for chromothripsis tumors (AID 1671457); conditions: LFS_MB_2R medulloblastoma cells, stronger effect = higher value;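 further: cells exposed to compound for four days before readout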
[13] = growth inhibition, MDA-MB-436, cell-based, BGB or cisplatin combos, synergistic combos for chromothripsis tumors (AID 1671458; call rule not given here;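 further: cells exposed for 96 hours; 0% = vehicle DMSO and 100% = killing by high DMSO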); conditions: MDA-MB-436 breast carcinoma growth inhibition, drug combinations, stronger effect = higher value
[14] = UWB1.289_BRCA1 ovarian cancer growth, cell-based, BGB or cisplatin combinations (AID 1671459); conditions: UWB1.289 BRCA1 ovarian carcinoma, drug combinations, stronger effect = higher value
[15] = drug combination toxicity in non-malignant astrocytes – cell-based, BGB or cisplatin IC20 combos, cytotoxicity control for chromothriptic childhood tumor combination screen (AID 1671460); conditions: Human astrocytes, viability inhibition, drug combinations, at 0.5 µM, stronger effect = higher value;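 further: cells exposed to compounds for 96 hours before viability readout; 0% = vehicle and 100% = killing control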
[16] = BT084 cell growth, single and combined drugs, ICGC_MB145, cisplatin and BGB IC40 combos (AID 1671461); conditions: BT084 medulloblastoma cells, drug combinations, stronger effect = higher value;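 further: cells exposed to drugs for 96 hours; 0% = vehicle DMSO and 100% = high DMSO full killing control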
[17] = RCMB18 cell growth, single agent and combined, cisplatin and BGB IC40 combos (AID 1671462); conditions: RCMB18 medulloblastoma cells, stronger effect = higher value;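 further: cells exposed to compound for four days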
[18] = CRL1545 cell growth, single agent and combined, cisplatin and BGB IC20 combos (AID 1671464); conditions: CRL1545 osteosarcoma cells, stronger effect = higher value;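 further: cells exposed to compound for 96 hours before readout; 0% = vehicle DMSO and 100% = high DMSO killing control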
[19] = measured here: combination with BGB IC40, at 0.05 µM
[20] = measured here: with BGB IC20 combination, at 0.5 µM
[21] = measured here: with cisplatin IC20 combination, at 0.5 µM
[22] = measured here: combination with cisplatin, at 0.5 µM
[23] = measured here: combination with cisplatin, at 5 µM

C[C@]12CCCN1CC1=NNC(=O)c3cc(F)cc4[nH]c2c1c34
AC50 [1]: 18.6 µM (active) | outcome [2]: inactive | outcome [3]: inactive | inhibition ([4]; at 0.5 µM, stronger effect = higher value): -13.4% (inactive) | inhibition ([4]; measured here: combination with BGB IC20, at 0.005 µM): -16.8% | inhibition ([4]; measured here: combination with BGB IC40, at 0.005 µM): -28.9% | inhibition [4, 19]: -3.06% | inhibition ([4]; measured here: combination with cisplatin, at 0.5 µM, stronger effect = higher value): -13.1% | inhibition ([4]; measured here: combination with cisplatin, at 5 µM, stronger effect = higher value): -44.5% | inhibition ([5]; BGB combo, at 5 µM): 6.78% | inhibition ([5]; at 0.5 µM): 9.23% (inactive) | inhibition ([5]; cisplatin combo, at 5 µM): 35.8% | inhibition [5, 20]: 6.38% | inhibition [5, 21]: -0.356% | inhibition ([5]; single agent, at 5 µM): 20.9% | inhibition ([6]; BGB IC20 combo, at 0.005 µM): -2.46% | inhibition ([6]; BGB IC40 combo, at 0.005 µM): -21.8% | inhibition ([6]; BGB IC40 combo, at 0.05 µM): -22.5% | inhibition ([6]; at 0.5 µM): -38.3% (inactive) | inhibition ([6]; cisplatin combo, at 0.05 µM): -27.3% | inhibition ([6]; cisplatin combo, at 0.5 µM): -41.3% | inhibition ([6]; cisplatin combo, at 5 µM): -0.499% | inhibition ([6]; measured here: 5 uM single agent, at 5 µM): -4.83% | inhibition ([7]; at 0.5 µM): -20.6% (inactive) | inhibition [7, 19]: 7.39% | inhibition [7, 22]: -14% | inhibition [7, 23]: 1.25% | inhibition ([8]; at 0.5 µM): 2.64% (inactive) | inhibition ([8]; measured here: with BGB IC20, at 0.5 µM): -13.5% | inhibition ([8]; measured here: with BGB IC20, at 5 µM): 4.08% | inhibition ([8]; measured here: with cisplatin IC20, at 0.5 µM): 10.2% | inhibition ([8]; measured here: with cisplatin IC20, at 5 µM): 21.1% | inhibition ([8]; single agent, at 5 µM): 23.4% | inhibition ([9]; at 0.5 µM): -35.2% (inactive) | inhibition ([9]; measured here: combination with BGB at IC20, at 0.5 µM): 1.29% | inhibition ([9]; measured here: combination with cisplatin at IC20, at 0.5 µM): -26.6% | inhibition ([10]; at 0.5 µM): -2.5% (inactive) | inhibition ([10]; measured here: combo with BGB at IC20, at 0.5 µM): -14.3% | inhibition ([10]; measured here: combo with cisplatin at IC20, at 0.5 µM): 6.94% | inhibition ([11]; at 0.5 µM): -3.02% (inactive) | inhibition ([11]; measured here: inhibition with BGB combination, at 0.05 µM): -15.4% | inhibition ([11]; measured here: inhibition with cisplatin combination, at 0.05 µM): -2.14% | inhibition ([12]; at 0.5 µM): -20.2% (inactive) | inhibition [12, 22]: -18.1% | inhibition [12, 23]: -24.5% | inhibition ([13]; at 0.5 µM): 3.1% (inactive) | inhibition ([13]; measured here: BGB combination, at 0.5 µM): -13.3% | inhibition ([13]; measured here: BGB combination, at 5 µM): -31.4% | inhibition ([13]; measured here: cisplatin combination, at 0.5 µM): 5.47% | inhibition ([13]; measured here: cisplatin combination, at 5 µM): 22.8% | inhibition ([14]; BGB combination, concentration series, at 5 µM): -3.19% | inhibition ([14]; at 0.5 µM): 2.39% (inactive) | inhibition ([14]; cisplatin combination, concentration series, at 5 µM): 5.42% | inhibition [15]: 14.9% (inactive) | inhibition ([15]; measured here: combo with BGB IC20): 12% | inhibition ([15]; measured here: combo with cisplatin IC20): 13.1% | inhibition ([16]; at 0.5 µM): -23% (inactive) | inhibition ([16]; cisplatin combination, at 0.5 µM): -25.6% | inhibition ([16]; cisplatin combination, at 5 µM): -25.6% | inhibition ([16]; measured here: BGB IC40 combination 0.05 uM, at 0.05 µM): -29% | inhibition ([16]; single agent, at 5 µM): -12.6% | inhibition ([17]; at 0.5 µM): -18.5% (inactive) | inhibition ([17]; cisplatin combo, at 5 µM): 3.33% | inhibition ([17]; measured here: BGB IC40 combination, at 0.05 µM): -15.1% | inhibition [17, 22]: -6.38% | inhibition ([17]; single agent, at 5 µM): -28.1% | inhibition ([18]; at 0.5 µM): 7.98% (inactive) | inhibition [18, 20]: -8.07% | inhibition [18, 21]: 16% | inhibition ([18]; single agent, at 0.05 µM): 13.9% | inhibition ([18]; single agent, at 5 µM): 35%
